Measurements: PMC7862700, “An all-to-all approach to the identification of sequence-specific readers for epigenetic DNA modifications on cytosine”

How the values were obtained:
Experiment in all cases: DAPPL (digital affinity profiling via proximity ligation, sequencing); 10 mM Tris-HCl pH 7.5, 50 mM NaCl, 1 mM DTT, 4% glycerol, room temperature, 30 min; GST-TFs on glutathione beads, 16-mer random dsDNA library, 0.1% formaldehyde crosslink after washing; high values mean tight binding
Details in all cases: protein: recombinant; tags: N-terminal GST; dsDNA, one strand shown
FLI1 = target: T1, FLI1 (Homo sapiens, UniProt Q01543 1-452)
T1 sequence: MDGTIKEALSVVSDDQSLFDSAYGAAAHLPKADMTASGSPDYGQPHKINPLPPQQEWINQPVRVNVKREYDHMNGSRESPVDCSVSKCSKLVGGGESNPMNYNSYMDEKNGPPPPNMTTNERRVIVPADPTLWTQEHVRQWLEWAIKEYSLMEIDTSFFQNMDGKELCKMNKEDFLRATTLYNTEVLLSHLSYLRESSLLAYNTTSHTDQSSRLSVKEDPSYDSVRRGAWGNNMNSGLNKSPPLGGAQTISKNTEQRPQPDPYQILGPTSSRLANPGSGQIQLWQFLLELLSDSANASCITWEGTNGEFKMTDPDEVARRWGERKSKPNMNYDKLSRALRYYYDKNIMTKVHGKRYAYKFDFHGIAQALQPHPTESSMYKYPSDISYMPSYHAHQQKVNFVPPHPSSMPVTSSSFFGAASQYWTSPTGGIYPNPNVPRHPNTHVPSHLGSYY
Procedure, shortened: (§1)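 Beads coated with glutathione captured GST-fused human transcription factors that had been expressed in yeast, and the factors were then given DNA barcodes and pooled with a tag-only sample. The pools were incubated with 200 nmole of a random double-stranded 16-mer DNA library in Tris/NaCl/DTT/glycerol buffer for 30 min at room temperature, washed, crosslinked with 0.1% formaldehyde and proximity-ligated with BsaI/T4 ligase at 37 °C for 1 h. PCR amplification and Illumina NextSeq500 sequencing came last. Binding signal is each hexamer's read frequency for a factor divided by its frequency for the tag-only sample.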

ELK1 = target: T2, ELK1 (Homo sapiens, UniProt P19419 1-428)
T2 sequence: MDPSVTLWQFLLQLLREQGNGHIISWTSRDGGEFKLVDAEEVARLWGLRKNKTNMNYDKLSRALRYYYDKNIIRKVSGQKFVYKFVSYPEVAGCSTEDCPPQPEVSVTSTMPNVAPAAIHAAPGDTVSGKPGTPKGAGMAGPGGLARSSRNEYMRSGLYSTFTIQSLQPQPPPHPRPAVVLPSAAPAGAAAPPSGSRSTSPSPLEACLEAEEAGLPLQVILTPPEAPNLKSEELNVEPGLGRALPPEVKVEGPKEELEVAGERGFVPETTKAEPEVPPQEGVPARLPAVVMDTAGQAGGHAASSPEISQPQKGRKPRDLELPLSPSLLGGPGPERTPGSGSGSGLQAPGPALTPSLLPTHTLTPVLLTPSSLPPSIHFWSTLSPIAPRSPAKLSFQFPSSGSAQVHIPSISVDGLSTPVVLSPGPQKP
Procedure, shortened: as §1

GABPA = target: T3, GABPA (Homo sapiens, UniProt Q06546 1-454)
T3 sequence: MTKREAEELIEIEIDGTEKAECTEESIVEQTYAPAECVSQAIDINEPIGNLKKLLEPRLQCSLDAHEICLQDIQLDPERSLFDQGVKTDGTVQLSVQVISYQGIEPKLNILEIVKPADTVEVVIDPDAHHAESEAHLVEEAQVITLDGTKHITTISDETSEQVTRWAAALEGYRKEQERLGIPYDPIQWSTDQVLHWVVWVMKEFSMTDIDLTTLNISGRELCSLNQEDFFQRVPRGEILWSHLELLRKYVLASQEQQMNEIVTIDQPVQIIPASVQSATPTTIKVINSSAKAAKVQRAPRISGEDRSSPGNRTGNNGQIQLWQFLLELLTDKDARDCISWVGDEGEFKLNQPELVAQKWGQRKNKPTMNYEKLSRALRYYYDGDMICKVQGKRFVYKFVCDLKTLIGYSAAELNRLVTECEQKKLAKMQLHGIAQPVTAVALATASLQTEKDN
Procedure, shortened: as §1

ERG = target: T4, ERG (Homo sapiens, UniProt P11308 1-479)
T4 sequence: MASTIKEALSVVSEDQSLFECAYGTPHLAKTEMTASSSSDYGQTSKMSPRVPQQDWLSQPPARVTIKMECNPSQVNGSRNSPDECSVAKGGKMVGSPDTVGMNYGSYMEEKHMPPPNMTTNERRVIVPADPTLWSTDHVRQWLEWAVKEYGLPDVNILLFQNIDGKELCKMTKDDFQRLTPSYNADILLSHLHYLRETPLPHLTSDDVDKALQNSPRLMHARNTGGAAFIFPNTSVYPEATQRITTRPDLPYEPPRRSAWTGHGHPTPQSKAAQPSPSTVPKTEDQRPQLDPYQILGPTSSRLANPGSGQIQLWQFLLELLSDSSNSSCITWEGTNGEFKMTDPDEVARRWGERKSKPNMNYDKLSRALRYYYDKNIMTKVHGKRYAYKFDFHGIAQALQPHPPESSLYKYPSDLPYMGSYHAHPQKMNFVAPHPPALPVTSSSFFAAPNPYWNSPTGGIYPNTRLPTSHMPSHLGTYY
Procedure, shortened: as §1

ELF1 = ELF1 (Homo sapiens, UniProt P32519 1-619)
Procedure, shortened: as §1

EHF = target: T5, EHF (Homo sapiens, UniProt Q9NZC4 1-300)
T5 sequence: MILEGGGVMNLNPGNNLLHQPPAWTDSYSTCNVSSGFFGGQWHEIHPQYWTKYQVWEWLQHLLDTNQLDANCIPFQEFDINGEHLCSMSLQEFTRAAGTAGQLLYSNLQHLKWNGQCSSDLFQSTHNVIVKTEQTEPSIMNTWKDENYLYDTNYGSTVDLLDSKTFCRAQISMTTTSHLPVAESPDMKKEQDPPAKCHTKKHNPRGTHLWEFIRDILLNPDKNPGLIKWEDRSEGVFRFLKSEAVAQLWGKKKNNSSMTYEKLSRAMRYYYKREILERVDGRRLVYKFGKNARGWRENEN
Procedure, shortened: as §1

SPI1 = SPI1 (Homo sapiens, UniProt P17947 1-270)
Procedure, shortened: as §1

SPIB = SPIB (Homo sapiens, UniProt Q01892 1-262)
Procedure, shortened: as §1

ELK3 = target: T6, ELK3 (Homo sapiens, UniProt P41970 1-407)
T6 sequence: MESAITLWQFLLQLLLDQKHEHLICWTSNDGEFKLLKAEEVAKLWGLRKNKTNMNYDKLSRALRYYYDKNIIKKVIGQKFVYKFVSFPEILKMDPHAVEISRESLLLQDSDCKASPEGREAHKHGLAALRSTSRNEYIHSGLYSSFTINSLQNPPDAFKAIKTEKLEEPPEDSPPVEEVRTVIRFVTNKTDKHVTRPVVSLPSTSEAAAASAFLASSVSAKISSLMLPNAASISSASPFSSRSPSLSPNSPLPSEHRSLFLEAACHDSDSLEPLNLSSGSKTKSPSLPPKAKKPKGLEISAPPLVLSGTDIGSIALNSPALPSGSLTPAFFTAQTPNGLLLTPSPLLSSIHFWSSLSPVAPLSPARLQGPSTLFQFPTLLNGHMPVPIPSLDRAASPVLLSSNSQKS
Procedure, shortened: as §1

Chain of SPIB (Q01892 whole entry): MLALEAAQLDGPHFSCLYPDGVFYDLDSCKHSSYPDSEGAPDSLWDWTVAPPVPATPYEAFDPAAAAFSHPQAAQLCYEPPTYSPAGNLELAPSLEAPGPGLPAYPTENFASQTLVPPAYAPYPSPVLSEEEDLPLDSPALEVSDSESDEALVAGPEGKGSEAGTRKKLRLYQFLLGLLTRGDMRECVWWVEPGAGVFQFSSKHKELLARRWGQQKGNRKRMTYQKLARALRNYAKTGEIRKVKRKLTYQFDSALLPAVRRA
Chain of ELF1 (P32519 whole entry): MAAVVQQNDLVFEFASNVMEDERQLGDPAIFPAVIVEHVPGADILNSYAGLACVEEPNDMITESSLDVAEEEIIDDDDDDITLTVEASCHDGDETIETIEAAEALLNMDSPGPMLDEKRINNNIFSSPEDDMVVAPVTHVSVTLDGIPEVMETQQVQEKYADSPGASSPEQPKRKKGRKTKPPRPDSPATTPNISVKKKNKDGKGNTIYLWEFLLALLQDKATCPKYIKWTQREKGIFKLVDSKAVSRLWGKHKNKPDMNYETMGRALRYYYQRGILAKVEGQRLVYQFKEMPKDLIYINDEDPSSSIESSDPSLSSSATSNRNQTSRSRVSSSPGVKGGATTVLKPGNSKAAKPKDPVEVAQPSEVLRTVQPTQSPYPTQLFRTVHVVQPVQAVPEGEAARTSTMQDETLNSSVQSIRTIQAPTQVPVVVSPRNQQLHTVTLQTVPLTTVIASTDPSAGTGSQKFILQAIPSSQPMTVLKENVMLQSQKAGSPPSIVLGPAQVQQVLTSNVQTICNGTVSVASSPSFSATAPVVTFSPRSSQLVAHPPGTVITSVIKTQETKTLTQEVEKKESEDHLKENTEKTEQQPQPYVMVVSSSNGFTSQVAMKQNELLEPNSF

CTGAAT
binding signal (FLI1): 1.23 fold enrichment (6-mer frequency, TF over GST control) | binding signal (ELK1): 1.37 fold enrichment (6-mer frequency, TF over GST control) | binding signal (GABPA): 1.36 fold enrichment (6-mer frequency, TF over GST control) | binding signal (ERG): 1.36 fold enrichment (6-mer frequency, TF over GST control) | binding signal (ELF1): 1.31 fold enrichment (6-mer frequency, TF over GST control) | binding signal (EHF): 1.31 fold enrichment (6-mer frequency, TF over GST control) | binding signal (SPI1): 1.36 fold enrichment (6-mer frequency, TF over GST control) | binding signal (SPIB): 1.26 fold enrichment (6-mer frequency, TF over GST control) | binding signal (ELK3): 1.23 fold enrichment (6-mer frequency, TF over GST control)
